Records with an inconclusive call do not appear. The source made the active and inactive calls. Unless noted, the call rests on the fitted dose curve; in most records, active means well fitted curve in the direction sought with a large enough effect in the repeat runs; inconclusive means weak or mixed curves; inactive means no such curve, though single readings can be large; an effect the other way counts as inactive or inconclusive.
Assays:
[1] = A CellTox Green Cytotoxicity Assay to monitor cytotoxicity in HepG2 cells - 0 hour (AID 1224882); further: nearly all actives have a fitted effect of over 35% in size
How it was run: (§1)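 Cells and non-lytic dye reagent are dispensed together (600 HepG2 cells/well) and incubated 5 h before DMSO compound transfer. Kinetic fluorescence is then recorded in the same wells during 40 h at 37 C.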

[2] = A CellTox Green Cytotoxicity Assay to monitor cytotoxicity in HepG2 cells - 32 hour (AID 1224883); further: nearly all actives have a fitted effect of over 50% in size
How it was run: as §1

[3] = A CellTox Green Cytotoxicity Assay to monitor cytotoxicity in HEK293 cells - 8 hour (AID 1224884); further: nearly all actives have a fitted effect of over 35% in size
How it was run: (§2)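 Cells (HEK293, 600/well) and dye reagent are dispensed together. After 5 h at 37 C, 23 nL compound is pinned in. Plates stay at 37 C for 40 h with fluorescence read at 0h, 8h, 16h, 24h, 32h and 40h.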

[4] = qHTS RealTime-Glo MT Cell Viability Assay in HepG2 cells - 16 hour (AID 1224885); further: nearly all actives have a fitted effect of over 50% in size
How it was run: (§3)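 Viability was tracked continuously by NanoLuc luminescence from prosubstrate reduced by living HepG2 cells, at successive time points over 40 h of compound exposure. Cells with reagent were preincubated 5 h at 37 °C before compound addition.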

[5] = qHTS RealTime-Glo MT Cell Viability Assay in HEK293 cells - 24 hour (AID 1224886); further: top concentration of the series differs between compounds; nearly all actives have a fitted effect of over 50% in size
How it was run: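 Viability tracked continuously by luminescence as live cells reduce a prosubstrate for NanoLuc; HEK293 cells preincubated 5 h, compound-treated at 37 C, and read at 0, 8, 16, 24, 32 and 40 h.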

[6] = qHTS RealTime-Glo MT Cell Viability Assay in HEK293 cells - 8 hour (AID 1224887); further: top concentration of the series differs between compounds; nearly all actives have a fitted effect of over 50% in size
How it was run: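 Real-time viability in HEK293: signal arises when living cells convert a prosubstrate for NanoLuc in the medium, so luminescence tracks viable cell number. Compound (23 nL, DMSO) added 5 h post-seeding; kinetic reads at 0–40 h, 37 C.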

[7] = A CellTox Green Cytotoxicity Assay to monitor cytotoxicity in HEK293 cells - 16 hour (AID 1224888); further: nearly all actives have a fitted effect of over 35% in size
How it was run: as §2

[8] = qHTS RealTime-Glo MT Cell Viability Assay in HepG2 cells - 0 hour (AID 1224889); further: nearly all actives have a fitted effect of over 50% in size
How it was run: as §3

[9] = A CellTox Green Cytotoxicity Assay to monitor cytotoxicity in HepG2 cells - 8 hour (AID 1224890); further: nearly all actives have a fitted effect of over 45% in size
How it was run: as §1

[10] = qHTS assay to identify small molecule antagonists of the estrogen receptor alpha (ER-alpha) signaling pathway using the BG1 cell line in the presence of 0.1 nM 17-beta-estradiol - cell viability counter screen (AID 1259241); further: nearly all actives have a fitted effect of over 40% in size
How it was run: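 Following 5 days in phenol red-free medium with charcoal-stripped serum, VM7Luc4E2 cells received test compounds alongside 0.1 nM 17beta-estradiol (final) at 37C for 22 hr. Live cells were then quantified via protease-substrate fluorescence.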

[11] = qHTS assay to identify small molecule antagonists of the androgen receptor (AR) signaling pathway using the MDA cell line in the presence of 0.5 nM R1881 - cell viability counter screen (AID 1259242); further: nearly all actives have a fitted effect of over 45% in size
How it was run: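 Steps: plate MDA-kb2 cells, rest 5 hr at 37C without CO2; pin in compounds in DMSO; add R1881 to 0.5 nM final; incubate 16 hr; add CellTiter-Fluor, 30 min; read fluorescence.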

[12] = biological target: Androgen receptor (Homo sapiens) (UniProt P10275); test: qHTS assay to identify small molecule antagonists of the androgen receptor (AR) signaling pathway using the MDA cell line in the presence of 0.5 nM R1881 (AID 1259243); further: nearly all actives have a fitted effect of over 50% in size
How it was run: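 Stably transfected MDA-kb2 cells express luciferase from an MMTV promoter bearing both AR and GR response elements. Compounds plus 0.5 nM R1881 (final) were incubated 16 hr at 37C without CO2, then luminescence measured.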

[13] = biological target: Estrogen receptor (Homo sapiens) (UniProt P03372); test: qHTS assay to identify small molecule antagonists of the estrogen receptor alpha (ER-alpha) signaling pathway using the BG1 cell line in the presence of 0.1 nM 17-beta-estradiol (AID 1259244); further: nearly all actives have a fitted effect of over 50% in size
How it was run: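 Antagonist mode: compounds in DMSO are pinned onto VM7Luc4E2 reporter cells, 0.1 nM final 17beta-estradiol is added, and after 22 h at 37C luciferase luminescence is measured with ONE-Glo.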

[14] = qHTS assay to identify small molecule phospholipidosis (PLD) inducers (AID 1259344; active means well fitted curve in the direction sought with a large enough effect; an effect the other way counts as inactive or inconclusive)
How it was run: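 Phospholipid accumulation was scored by imaging: fixed, Hoechst-counterstained HepG2 cells stained with LipidTOX Red after 24 h compound exposure at 37 C. Read-outs were pit count and pit intensity per well or per cell, with amiodarone and DMSO controls.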

[15] = qHTS assay to identify small molecule HDAC inhibitors (AID 1259364);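 further: wild-type HCT-116 cells with endogenous class I/II HDAC activity; top concentration of the series differs between compounds; nearly all actives have a fitted effect of over 45% in size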
How it was run: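 Cells (HCT-116, wild type) are seeded at 1,500 per well, incubated overnight, treated with compound in DMSO for 2 hr, then developed with HDAC-Glo I/II reagent for 30 min at room temperature.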

[16] = qHTS assay to identify small molecule HDAC inhibitors - cell viability counter screen (AID 1259365)
How it was run: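 HCT-116 wild-type, overnight attachment; 2hr drug exposure, 37C; CellTiter-Glo luminescent ATP readout after 30min RT.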

[17] = qHTS assay to identify small molecule agonists of the sonic hedgehog signaling (Shh) pathway - cell viability counter screen (AID 1259366); further: nearly all actives have a fitted effect of over 50% in size
How it was run: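 Compounds in DMSO were pin-transferred onto 3T3 Gli1-Luc cells that had settled 4hr; plates then stood 24hr at 37C and 5% CO2. One hour before the end, CellTiter-Fluor was added and fluorescence recorded.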

[18] = qHTS assay to identify small molecule agonists of the sonic hedgehog signaling (Shh) pathway (AID 1259368; calls by dose curve;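 further: NIH/3T3-derived 3T3Gli1-Luc cells carrying a stable Gli1-driven firefly luciferase reporter; series mostly up to about 92 µM; nearly all actives have a fitted effect of over 15% in size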)
How it was run: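 Cells of a mouse NIH/3T3 clone stably expressing luciferase under the Gli1 transcriptional response element are exposed to test chemicals for 24 hr at 37 C. Pathway activation is detected as a rise in luminescence.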

[19] = qHTS assay to identify small molecule antagonists of the sonic hedgehog signaling (Shh) pathway (AID 1259369; calls by dose curve; further: nearly all actives have a fitted effect of over 45% in size)
How it was run: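 Cells are plated and held 4hr at 37 C, compounds (DMSO) are pinned in, conditioned medium is added to stimulate the pathway, and after 24hr luciferase reagent is added for 30min before luminescence is read.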

[20] = qHTS assay to identify small molecule antagonists of the sonic hedgehog signaling (Shh) pathway - cell viability counter screen (AID 1259367); further: nearly all actives have a fitted effect of over 55% in size
How it was run: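 Viability was read by CellTiter-Fluor fluorescence in the same wells, reagent added 23 hr into compound treatment and incubated 1 hr at 37C. The 3T3 Gli1-Luc reporter cells (2,000/well) received conditioned medium after compound and ran 24 hr.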
On the % scale 0 is the no-effect control and ±100 the full control effect.

Sequence of Estrogen receptor (Homo sapiens) (P03372 whole entry, looked up): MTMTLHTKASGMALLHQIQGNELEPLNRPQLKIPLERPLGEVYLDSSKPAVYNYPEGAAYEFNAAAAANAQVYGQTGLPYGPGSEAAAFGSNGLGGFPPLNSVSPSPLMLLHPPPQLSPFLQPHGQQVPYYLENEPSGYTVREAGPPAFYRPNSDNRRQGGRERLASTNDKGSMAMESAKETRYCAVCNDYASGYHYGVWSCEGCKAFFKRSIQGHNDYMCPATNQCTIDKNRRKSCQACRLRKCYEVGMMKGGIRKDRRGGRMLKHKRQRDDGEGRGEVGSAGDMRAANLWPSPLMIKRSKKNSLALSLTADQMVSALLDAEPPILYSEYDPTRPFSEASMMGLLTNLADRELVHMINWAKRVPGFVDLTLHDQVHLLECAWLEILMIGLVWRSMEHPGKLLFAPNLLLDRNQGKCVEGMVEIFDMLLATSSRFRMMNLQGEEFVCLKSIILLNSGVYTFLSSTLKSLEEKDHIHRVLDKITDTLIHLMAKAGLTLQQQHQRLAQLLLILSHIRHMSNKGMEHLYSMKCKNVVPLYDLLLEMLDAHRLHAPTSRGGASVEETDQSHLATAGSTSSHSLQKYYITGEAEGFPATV
Sequence of Androgen receptor (Homo sapiens) (P10275 whole entry, looked up): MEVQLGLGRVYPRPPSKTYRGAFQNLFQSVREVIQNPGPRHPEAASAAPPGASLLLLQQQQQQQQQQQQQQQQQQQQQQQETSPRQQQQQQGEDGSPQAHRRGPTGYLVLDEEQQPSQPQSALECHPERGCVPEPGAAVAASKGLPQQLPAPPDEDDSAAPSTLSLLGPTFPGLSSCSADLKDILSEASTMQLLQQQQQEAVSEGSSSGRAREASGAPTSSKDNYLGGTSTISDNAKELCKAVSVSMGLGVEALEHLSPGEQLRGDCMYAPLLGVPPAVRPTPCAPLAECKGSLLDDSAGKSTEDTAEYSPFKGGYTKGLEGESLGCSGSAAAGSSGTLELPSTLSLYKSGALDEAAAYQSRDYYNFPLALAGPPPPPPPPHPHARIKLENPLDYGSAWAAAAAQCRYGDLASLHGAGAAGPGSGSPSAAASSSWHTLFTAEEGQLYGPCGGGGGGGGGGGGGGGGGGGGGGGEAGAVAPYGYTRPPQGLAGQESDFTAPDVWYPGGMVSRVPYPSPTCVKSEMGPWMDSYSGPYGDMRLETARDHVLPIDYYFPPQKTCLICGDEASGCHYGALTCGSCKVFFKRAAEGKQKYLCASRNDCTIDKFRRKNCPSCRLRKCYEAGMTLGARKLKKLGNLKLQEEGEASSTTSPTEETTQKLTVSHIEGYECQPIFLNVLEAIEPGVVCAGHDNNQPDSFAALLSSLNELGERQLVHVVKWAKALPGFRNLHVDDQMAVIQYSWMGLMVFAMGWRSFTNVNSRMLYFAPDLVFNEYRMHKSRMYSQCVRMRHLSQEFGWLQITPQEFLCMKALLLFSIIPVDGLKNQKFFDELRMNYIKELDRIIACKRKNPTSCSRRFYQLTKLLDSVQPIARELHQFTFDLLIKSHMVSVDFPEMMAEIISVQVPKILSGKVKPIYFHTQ

O=C(O)COC(=O)Cc1ccccc1Nc1c(Cl)cccc1Cl
inactive: Potency [1] | Potency [2] | Potency [3] | Potency [4] | Potency [5] | Potency [6] | Potency [7] | Potency [8] | Potency [9] | Potency [10] | Potency [11] | Potency [12] | Potency [13] | Potency [14] | Potency [15] | outcome [16] | Potency [17] | outcome [18] | Potency [19]

C=CC[N+]1([C@H]2C[C@H]3[C@@H]4CC[C@H]5C[C@H](OC(C)=O)[C@@H](N6CCCCC6)C[C@]5(C)[C@H]4CC[C@]3(C)[C@H]2OC(=O)CC)CCCCC1
inactive: Potency [1] | Potency [2] | Potency [3] | Potency [4] | Potency [5] | Potency [6] | Potency [7] | Potency [8] | Potency [9] | Potency [10] | Potency [11] | PLD induction [14] -0.411% [at 7.66 µM] | Potency [15] | outcome [16] | Potency [17] | Potency [20] | outcome [18] | Potency [19]

N#Cc1c(F)cccc1F
inactive: Potency [1] | Potency [2] | Potency [3] | Potency [4] | Potency [5] | Potency [6] | Potency [7] | Potency [8] | Potency [9] | Potency [10] | Potency [11] | Potency [15] | outcome [16] | Potency [17] | Potency [20] | outcome [18] | Potency [19]

CCCCCCCCN(C)C
inactive: Potency [1] | Potency [2] | Potency [3] | Potency [4] | Potency [5] | Potency [6] | Potency [7] | Potency [8] | Potency [9] | Potency [10] | Potency [11] | Potency [15] | outcome [16] | Potency [17] | Potency [20] | outcome [18] | Potency [19]

CC(=O)/C=C/C1C(C)=CCCC1(C)C (stereo not given)
inactive: Potency [1] | Potency [2] | Potency [3] | Potency [4] | Potency [5] | Potency [6] | Potency [7] | Potency [8] | Potency [9] | Potency [10] | Potency [11] | Potency [13] | Potency [15] | outcome [16] | Potency [17] | Potency [20] | outcome [18] | Potency [19]

CC1(C)[C@H]2CC[C@]1(C)[C@H](O)C2
inactive: Potency [1] | Potency [2] | Potency [3] | Potency [4] | Potency [5] | Potency [6] | Potency [7] | Potency [8] | Potency [9] | Potency [10] | Potency [11] | Potency [14] | Potency [15] | outcome [16] | Potency [17] | Potency [20] | outcome [18] | Potency [19]

CC1CCc2cc(F)cc3c(=O)c(C(=O)O)cn1c23 (stereo not given)
inactive: Potency [1] | Potency [2] | Potency [3] | Potency [4] | Potency [5] | Potency [6] | Potency [7] | Potency [8] | Potency [9] | Potency [10] | Potency [11] | Potency [14] | Potency [15] | outcome [16] | Potency [17] | Potency [20] | outcome [18] | Potency [19]
